From PubChem BioAssay (NCI)
About 83,000 compounds went through this panel and 20% of them were active in at least one assay; those are over-represented in the sample as a whole.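 For each line, cells grew in 96-well plates with the test compound present at a single concentration for 48 hours.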 The source made the active and inactive calls. How the source made its calls: active means growth percent below 10; inactive means the rest.

System: MOLT-4 leukemia
Assay: NCI-60 one-dose screen, 48 h (100 = growth as untreated, 0 = no growth, -100 = all killed)
Settings: 10 µM unless noted

Compound	growth
NC1=NC(=O)NC1(c1ccccc1)c1ccccc1	87.6% (inactive)
N#C/C(C(=O)c1ccccc1)=C1/C(=O)Nc2ccccc21	90.4% (inactive)
CN(Cc1cccc(C(F)(F)F)c1)C(=O)[C@@H](CC(=O)N1CCC(N2CCCCC2)CC1)N1C(=O)[C@@H](N2C(=O)OC[C@@H]2c2ccccc2)[C@H]1/C=C/c1ccccc1	58.3% (inactive)
CCOc1ccc(S(=O)(=O)Nc2ccc3c(c2)N(S(=O)(=O)CC)CCC3)cc1	71% (inactive)
CCOC(=O)C(=Cc1ccccc1[N+](=O)[O-])C(=O)OCC	11.1% (inactive)
COc1cc(/C=C/C(=O)/C=C/c2ccc(-n3ccnc3C)cc2)ccc1O	32.4% (inactive)
CCOC(=O)CC(c1ccccc1)C(C#N)c1ccccc1 (stereo unspecified)	88.8% (inactive)
Cc1ccc(NC(=O)N[C@@H](Cc2cc(F)cc(F)c2)C(=O)N[C@@H]2C(=O)N3CCC[C@H]3C(=O)N3CCCC[C@H]3C(=O)N[C@@H](C)C(=O)N3C[C@H](C)C[C@H]3C(=O)O[C@H]2C)cc1	30.9% (inactive)
C=C(C)[C@@H]1CC[C@]2(C)[C@H](CC[C@@H]3[C@@H]([C@@](C)(O)CCC=C(C)C)CC[C@]32C)[C@@]1(C)CCC(=O)O	-0.176% [100 µM] (active)
C=CCCCCCCCCC(=O)OC(C)C	95.2% (inactive)
O=C1Nc2ccccc2/C1=C/C(=O)c1ccc(N2CCCCC2)cc1	-6.75% (active)
O=C(N=c1n(-c2ccccc2)nc2n1CCN2C1=NCCN1C(=O)c1ccc(Cl)cc1)c1ccc(Cl)cc1	14.5% (inactive)
CC1=CC[C@@H]2C(C)(C)[C@@H](O)CC[C@@]2(C)[C@@H]1COc1ccc2ccc(=O)oc2c1	37.3% (inactive)
CSc1nc2sc3cc(Cl)c(Cl)cc3n2c(=N)c1C#N	95.5% (inactive)
COc1ccc(C(=O)CCC(=O)O)cc1	86.2% (inactive)
O=C(CCNCc1ccccc1)c1ccccc1	109% (inactive)
NC(=O)CC1C=CCC1 (stereo unspecified)	95.6% (inactive)
CCNc1cc2c(cc1Br)-c1ccccc1C2=O	98.3% (inactive)

Compound	growth
O=C(O)c1cn(C2CC2)c2cc(N3CCN(Cc4c(O)ccc5ccccc45)CC3)c(F)cc2c1=O	31.6% (inactive)
CCOC(=O)COc1ccc2c(c1)O/C(=C\c1ccc(O)cc1)C2=O	117% (inactive)
Nc1cc(NN=C(c2ccc(O)cc2)c2ccc(O)cc2)c([N+](=O)[O-])cc1[N+](=O)[O-]	69.5% (inactive)
CCCCCCNC(=O)Nc1ncnc2c1ncn2-c1ccccc1	102% (inactive)
C[C@]12CCc3c(ccc4cc(O)ccc34)[C@@H]1CC[C@H]2O	95.1% (inactive)
Nc1nc(Nc2ccccc2)c2ncn(Cc3ccc4c(c3)OCO4)c2n1	13.4% (inactive)
COc1ccc(OC)c(NC=O)c1	88.2% (inactive)
Fc1cc2[nH]ncc2c2c3c(c(-c4cn[nH]c4)nc12)CCCC3	2.1% (active)
CCN(CC)CCCCCCNc1cccc2cc(Br)cnc12	9.09% (active)
CCN(CC)CCCOc1ccc2c(c1)O/C(=C\c1cccc(OC)c1)C2=O	97.7% (inactive)
CC1(C)C(=O)/C(=C\c2ccco2)C[C@]2(C)[C@H]3CC=C4[C@@H]5C[C@](C)(C(=O)O)CC[C@]5(C)CC[C@@]4(C)[C@]3(C)CC[C@@H]12	-21% [100 µM] (active)
C=C(C)[C@@H]1CC[C@]2(C(=O)NCCCCCCN(CCCN)CCCN)CC[C@]3(C)[C@H](CC[C@@H]4[C@@]5(C)CC[C@H](OCCCN)C(C)(C)[C@@H]5CC[C@]43C)[C@@H]12	10.1% [100 µM] (inactive)
C=C(C)[C@@H]1CC[C@]2(COC(=O)c3ccccc3C(=O)O)CC[C@]3(C)[C@H](CC[C@@H]4[C@@]5(C)CC[C@H](OC(=O)c6ccccc6C(=O)O)C(C)(C)[C@@H]5CC[C@]43C)[C@@H]12	39.9% [100 µM] (inactive)
COc1ccc2c(c1)c(-c1noc(-c3cn(C)c4ncc(F)cc34)n1)cn2C	87.6% (inactive)
c1ccc(-c2nnc(-c3c[nH]c4ncccc34)s2)cc1	83.4% (inactive)
O=C1COCCN1c1ccc(NCc2cn(Cc3ccc(F)cc3)c3ccccc23)cc1	102% (inactive)
CC(=O)Nc1ccc2nc3ccc(NC(C)=O)cc3[n+](-c3ccccc3)c2c1	38.9% (inactive)
CCCCNC(=O)NS(=O)(=O)Cc1ccccc1	97.5% (inactive)
